In all, about 220,000 compounds went through this assay and about 2,400 (1.1%) were called active. Another 7% or so got no clear call; they are omitted. The calls are words filed in the database; no cut-off is given here. The sample as a whole holds a higher share of actives than the screen did.

The record followed here is ChEMBL document CHEMBL1201862, “PubChem BioAssay data set” (2004).

The target in the assay is Huntingtin (Homo sapiens) (UniProt P42858). The experiment in a line: qHTS Multiplex Assay to Identify Dual Action Probes in a Cell Model of Huntington: Aggregate Formation (GFP). [Related pubchem assays: 1482, 1471 ]. It is filed as functional. Background: Quantitative high-throughput screening tests each substance at several concentrations.
Chain of Huntingtin (Homo sapiens) (P42858 whole entry): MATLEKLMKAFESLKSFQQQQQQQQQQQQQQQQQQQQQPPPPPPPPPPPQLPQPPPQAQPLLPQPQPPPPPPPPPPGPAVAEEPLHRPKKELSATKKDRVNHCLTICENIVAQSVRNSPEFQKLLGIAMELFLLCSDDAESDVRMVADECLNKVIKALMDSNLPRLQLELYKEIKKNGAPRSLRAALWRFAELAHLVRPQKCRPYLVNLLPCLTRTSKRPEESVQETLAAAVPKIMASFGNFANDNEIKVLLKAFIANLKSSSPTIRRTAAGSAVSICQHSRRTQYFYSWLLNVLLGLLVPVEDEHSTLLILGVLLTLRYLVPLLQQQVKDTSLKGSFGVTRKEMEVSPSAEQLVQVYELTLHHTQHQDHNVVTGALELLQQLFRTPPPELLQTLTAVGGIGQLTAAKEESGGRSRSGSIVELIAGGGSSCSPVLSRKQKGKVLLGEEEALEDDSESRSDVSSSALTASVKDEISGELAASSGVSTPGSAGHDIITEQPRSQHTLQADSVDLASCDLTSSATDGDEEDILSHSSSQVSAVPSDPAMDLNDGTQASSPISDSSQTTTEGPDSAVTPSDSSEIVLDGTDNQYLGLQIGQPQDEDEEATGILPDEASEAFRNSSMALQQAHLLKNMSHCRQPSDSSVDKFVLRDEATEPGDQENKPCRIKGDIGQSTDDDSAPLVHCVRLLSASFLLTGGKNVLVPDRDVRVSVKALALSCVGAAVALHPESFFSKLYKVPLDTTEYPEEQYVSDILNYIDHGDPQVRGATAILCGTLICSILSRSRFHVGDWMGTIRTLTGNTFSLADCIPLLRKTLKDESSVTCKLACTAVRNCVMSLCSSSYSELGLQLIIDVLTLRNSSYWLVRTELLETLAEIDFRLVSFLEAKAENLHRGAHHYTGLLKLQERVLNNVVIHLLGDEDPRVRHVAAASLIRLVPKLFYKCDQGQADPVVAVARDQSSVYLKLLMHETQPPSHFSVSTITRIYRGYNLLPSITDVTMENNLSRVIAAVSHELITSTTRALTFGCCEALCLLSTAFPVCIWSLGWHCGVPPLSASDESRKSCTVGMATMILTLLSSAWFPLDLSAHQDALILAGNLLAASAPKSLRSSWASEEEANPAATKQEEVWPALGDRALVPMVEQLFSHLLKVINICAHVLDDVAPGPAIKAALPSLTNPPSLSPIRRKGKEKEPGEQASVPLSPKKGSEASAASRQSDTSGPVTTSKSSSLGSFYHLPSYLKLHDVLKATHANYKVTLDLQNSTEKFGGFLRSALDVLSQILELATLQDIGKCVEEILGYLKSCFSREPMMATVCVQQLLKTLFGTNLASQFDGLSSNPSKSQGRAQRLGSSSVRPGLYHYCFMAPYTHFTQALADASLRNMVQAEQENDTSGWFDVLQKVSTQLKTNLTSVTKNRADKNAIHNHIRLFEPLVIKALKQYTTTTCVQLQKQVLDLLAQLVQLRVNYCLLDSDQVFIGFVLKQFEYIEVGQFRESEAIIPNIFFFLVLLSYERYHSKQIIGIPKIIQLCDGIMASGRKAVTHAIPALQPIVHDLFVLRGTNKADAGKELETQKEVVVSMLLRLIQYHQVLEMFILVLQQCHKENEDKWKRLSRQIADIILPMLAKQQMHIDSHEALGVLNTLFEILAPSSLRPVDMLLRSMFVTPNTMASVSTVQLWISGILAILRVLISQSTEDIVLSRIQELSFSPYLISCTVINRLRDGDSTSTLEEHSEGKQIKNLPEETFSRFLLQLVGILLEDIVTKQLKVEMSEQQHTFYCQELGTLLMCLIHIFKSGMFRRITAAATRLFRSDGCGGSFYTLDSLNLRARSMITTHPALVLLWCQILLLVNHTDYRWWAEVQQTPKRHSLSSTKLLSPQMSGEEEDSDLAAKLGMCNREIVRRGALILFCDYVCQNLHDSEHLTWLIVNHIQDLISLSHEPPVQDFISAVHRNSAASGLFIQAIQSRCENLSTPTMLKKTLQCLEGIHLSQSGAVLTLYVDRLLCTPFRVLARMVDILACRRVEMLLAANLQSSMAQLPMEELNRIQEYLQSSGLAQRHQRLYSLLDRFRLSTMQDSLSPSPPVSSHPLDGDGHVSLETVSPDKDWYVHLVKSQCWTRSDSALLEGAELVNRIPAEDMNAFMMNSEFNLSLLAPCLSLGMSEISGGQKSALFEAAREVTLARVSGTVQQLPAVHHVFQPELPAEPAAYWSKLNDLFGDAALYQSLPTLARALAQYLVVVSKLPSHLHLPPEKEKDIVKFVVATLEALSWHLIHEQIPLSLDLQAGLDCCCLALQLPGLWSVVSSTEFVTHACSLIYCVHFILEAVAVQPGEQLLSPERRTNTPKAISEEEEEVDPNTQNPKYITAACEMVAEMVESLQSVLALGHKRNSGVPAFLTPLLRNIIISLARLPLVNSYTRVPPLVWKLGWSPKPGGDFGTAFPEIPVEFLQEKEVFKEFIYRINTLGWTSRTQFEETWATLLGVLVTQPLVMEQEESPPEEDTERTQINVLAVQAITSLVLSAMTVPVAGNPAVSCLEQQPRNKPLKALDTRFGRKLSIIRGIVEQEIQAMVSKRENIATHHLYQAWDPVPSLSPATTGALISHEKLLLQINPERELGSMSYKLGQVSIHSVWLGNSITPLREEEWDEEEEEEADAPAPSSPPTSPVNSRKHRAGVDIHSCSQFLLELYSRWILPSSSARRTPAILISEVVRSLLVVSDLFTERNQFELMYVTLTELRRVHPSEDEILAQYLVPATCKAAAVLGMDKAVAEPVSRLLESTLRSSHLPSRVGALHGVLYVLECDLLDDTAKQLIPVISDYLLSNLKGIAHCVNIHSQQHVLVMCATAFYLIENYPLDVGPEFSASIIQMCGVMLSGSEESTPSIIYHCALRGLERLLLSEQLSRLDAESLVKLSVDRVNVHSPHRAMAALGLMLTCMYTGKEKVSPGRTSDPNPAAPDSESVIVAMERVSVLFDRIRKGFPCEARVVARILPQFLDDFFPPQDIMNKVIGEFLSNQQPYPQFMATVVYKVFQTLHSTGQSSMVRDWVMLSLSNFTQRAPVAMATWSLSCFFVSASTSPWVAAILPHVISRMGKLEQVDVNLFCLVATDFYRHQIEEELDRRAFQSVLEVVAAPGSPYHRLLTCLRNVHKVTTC
As to `O=C(c1nc2nc(-c3ccccc3)cc(C(F)(F)F)n2n1)N1CCOCC1`, the Potency was 112 µM (active).

Take `O=C1C2C3C=CC(C3)C2C(=O)N1CCCO` (stereo not drawn): the Potency is 89.1 µM (active).

Turning to `CCOC(=O)c1ccc(N2CN(CCc3ccccc3)CN=C2S)cc1`, the Potency is 112 µM (active).

As for `CCOc1ccc(S(=O)(=O)n2ccc(C)n2)c2ccccc12`, the Potency was 56.2 µM (active).

For the molecule `CCOC(=O)Cn1c(-c2ccccn2)nc2ccccc21`, the Potency is 224 µM (active).

Consider `CCOC(=O)c1c(NC(=O)C2=C(C)N=C(S)NC2c2ccc(F)cc2)sc(C)c1C` (stereo not drawn), for which the Potency is 112 µM (active).

Consider `CN(C)CCN(C(=O)c1ccc(S(=O)(=O)N(C)C)cc1)c1nc2cc3c(cc2s1)OCCO3`, for which the Potency is 141 µM (active).

As to `Cc1nnc2sc(SCc3ccc(Cl)cc3)nn2c1=O`, the Potency is 891 µM (active).
